Sampled rows, rich in hits. Any-hit rate of the full collection: about 4.6%.
Peg3 promoter: Peg3 promoter-driven luciferase inhibitors, primary screen, cell-based, HeLa, luciferase luminescence. 360,000 tested, 1.7% active. inhibition, % at 20 µM. HeLa PEG-Prom luciferase reporter, overnight;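 active = inhibition of at least 50% at 20 µM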
CF NFkB inh: inhibitors of PAF-induced NF-kB signaling, primary screen, cell-based, GFP fluorescence, uHTS | inhibition, % at 5 µM | 360,000 tested, 0.86% active | KKLEB NF-kB-GFP reporter, GFP fluorescence overnight;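 active = at least 50% inhibition at 5 µM, scaled per plate between neutral and stimulator controls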;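 note: PAF is a Pseudomonas aeruginosa culture filtrate used as stimulus; plate controls were PAF-stimulated DMSO wells for no effect and unstimulated DMSO wells for full effect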
HIF-2a block: HIF-2a reporter inhibitors, primary screen, luminescence, 786-0 RCC cells | 360,000 tested, 0.72% active | AID 624352, 2012 | inhibition, % at 18.8 µM | 786-0 RCC cells HIF-2a reporter, luciferase luminescence, overnight;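 active = inhibition of the luminescence signal of 40% or more relative to plate controls, in a single-dose primary screen at 18.75 µM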
KKLEB cytotox: cytotoxicity in KKLEB CF airway cells, primary screen, cytotoxicity control for CF NF-kB inhibitor project, cell-based, uHTS, fluorescence assay plates; KKLEB CF airway cells viability, ATPlite luminescence, overnight; active compounds read low; cells stimulated with P. aeruginosa culture filtrate; activity change (cytotoxicity), % at 5 µM; 360,000 tested, 0.36% active;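 active = corrected activity change at or below -50% at 5 µM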
Mdm2 MdmX PPI: inhibitors of human Mdm2-MdmX association, primary screen, cell-based, luminescence, split luciferase, SaOS-2, uHTS. Protein Mdm4 (Homo sapiens) + E3 ubiquitin-protein ligase Mdm2 (Homo sapiens), …. SaOS-2 split-luciferase Mdm2/MdmX complementation. inhibition, % at 8 µM. 330,000 tested, 3% active. AID 485346, 2010;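 active = inhibition of at least 50% at 8 µM in the primary screen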
Target sequence (O15151 whole entry, looked up): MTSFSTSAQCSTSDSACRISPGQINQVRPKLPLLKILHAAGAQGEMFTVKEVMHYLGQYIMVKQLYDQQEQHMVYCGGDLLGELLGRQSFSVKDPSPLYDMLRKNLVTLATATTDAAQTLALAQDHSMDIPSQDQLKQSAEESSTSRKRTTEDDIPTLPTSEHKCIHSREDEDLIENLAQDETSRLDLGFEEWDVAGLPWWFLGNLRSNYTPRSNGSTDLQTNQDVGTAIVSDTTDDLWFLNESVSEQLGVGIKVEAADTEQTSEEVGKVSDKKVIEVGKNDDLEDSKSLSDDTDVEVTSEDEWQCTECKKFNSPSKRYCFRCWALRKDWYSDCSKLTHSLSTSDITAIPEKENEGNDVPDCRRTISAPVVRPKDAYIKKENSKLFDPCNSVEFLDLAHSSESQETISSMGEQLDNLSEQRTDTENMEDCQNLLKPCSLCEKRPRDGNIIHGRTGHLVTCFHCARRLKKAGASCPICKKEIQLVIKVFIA
Target sequence (Q00987 whole entry, looked up): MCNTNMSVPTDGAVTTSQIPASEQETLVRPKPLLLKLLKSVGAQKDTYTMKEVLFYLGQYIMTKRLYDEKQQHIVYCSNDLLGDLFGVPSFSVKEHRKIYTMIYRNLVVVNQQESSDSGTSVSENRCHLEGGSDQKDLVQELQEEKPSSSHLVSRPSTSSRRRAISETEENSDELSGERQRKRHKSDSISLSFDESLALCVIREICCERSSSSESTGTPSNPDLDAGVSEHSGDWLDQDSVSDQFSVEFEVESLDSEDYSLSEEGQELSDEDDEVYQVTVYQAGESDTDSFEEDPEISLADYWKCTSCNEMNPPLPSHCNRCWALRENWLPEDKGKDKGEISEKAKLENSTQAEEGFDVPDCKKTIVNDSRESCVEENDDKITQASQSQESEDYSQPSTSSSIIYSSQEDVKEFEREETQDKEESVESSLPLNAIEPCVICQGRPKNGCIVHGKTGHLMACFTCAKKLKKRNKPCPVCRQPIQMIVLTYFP
ABHD5 PLIN5 PPI: ABHD5-PLIN5 interaction inhibitors, primary screen, cell lysate, split luciferase complementation, luminescence. inhibition, % at 4 µM. Perilipin-5 (Homo sapiens) + 1-acylglycerol-3-phosphate O-acyltransferase ABHD5 (Homo …. 360,000 tested, 0.78% active. Split G. princeps luciferase complementation, 4 h;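 active = inhibition above the mean inhibition across every tested compound plus 3 SD, cut at about 22% in these data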;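 note: 0% = DMSO only wells and the 100% control is not disclosed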
An asterisk follows results filed as active; / = no result shown.

SMILES | Peg3 promoter | CF NFkB inh | HIF-2a block | KKLEB cytotox | Mdm2 MdmX PPI | ABHD5 PLIN5 PPI
O=c1[nH]c(C2CCN(S(=O)(=O)c3ccccc3C(F)(F)F)CC2)nc2c1nnn2Cc1ccccc1 | 51* | 2 | 14 | -2 | 23 | 10
Nc1cc2nc3ccccc3oc-2cc1=O | -37 | 53* | -20 | 0 | 12 | -10
Oc1ccc(C[C@@H]2CNCCN2CCc2cc(C(F)(F)F)cc(C(F)(F)F)c2)cc1 | 103* | -1 | 2 | -8 | 47 | 7
O=C(CSc1nc2ncc(Cl)cc2[nH]1)Nc1ccccc1-c1ccccc1 | 21 | 46 | 29 | 0 | 13 | 6
Nc1c(C(=O)NCc2ccco2)c2nc3ccccc3nc2n1CCc1ccccc1 | 16 | -19 | -44 | -1 | / | 13
CCOC(=O)C1CCN(C(=O)Nc2ccc3nc(-c4ccco4)c(-c4ccco4)nc3c2)CC1 | 11 | 6 | 11 | 7 | 10 | 31*
COc1nc(NCCc2ccc(OC)c(OC)c2)nc(Nc2ccccc2)n1 | -33 | 9 | -108 | 0 | -6 | -2
CN(Cc1cccc(Cl)c1Cl)C(=O)c1ccccc1SCC(=O)N1CCCC1 | 15 | 10 | 11 | 4 | / | -2
CCC(C)Nc1nc(-c2cccc(OC)c2O)nc2ccccc12 (stereo not drawn) | 54* | -3 | -27 | 9 | 35 | -1
O=[N+]([O-])c1ccc(Nc2c3ccccc3nc3ccccc23)cc1 | 31 | -10 | 8 | -27 | 20 | -8
CC1=Nc2cc(C(=O)O)ccc2Sc2c(C)ccc(C)c21 | 2 | -12 | 3 | 1 | 6 | 6
CCCS(=O)(=O)NC(=O)C1(C)CCN(C(=O)c2cc(F)ccc2C)C1 (stereo not drawn) | 10 | 27 | 18 | -16 | / | 2
C=C1CCC2C(C)(C(=O)O)CCCC2(C)C1CCC(CO)CCO (stereo not drawn) | 107* | -8 | -1 | 16 | / | -2
O=C(Nc1ccc(NC(=O)c2ccccc2Cl)nc1)c1ccco1 | -137 | -2 | -169 | 8 | -8 | 0
COCCn1nnnc1CN(Cc1ccco1)Cc1cc2cc3c(cc2[nH]c1=O)OCO3 | 0 | 0 | 7 | 4 | 11 | 22*
CC(C)C[C@H]1CNC(=S)N1CC1CCCN1C[C@H](Cc1ccccc1)N1C[C@H](Cc2ccc(O)cc2)N(CC2CCCCC2)C1=S (stereo partly drawn) | 59* | 33 | -5 | -12 | / | 2
COc1ccc([N+](=O)[O-])cc1NC1CCN(C(=O)c2cccs2)CC1 | 30 | 26 | 17 | -8 | 2 | 9
CSCCC(C(=O)NC1CCCC1)n1c(-c2ccncc2)nc2ccccc21 (stereo not drawn) | / | / | -9 | / | / | 5
COc1ccc(C(C(=O)Nc2ccc3c(c2)OCCO3)n2c(=O)c(-c3cc4ccccc4[nH]3)nc3ccccc32)cc1 (stereo not drawn) | / | / | -62 | / | / | 18
O=C(Nc1nc(-c2ccco2)c(-c2ccco2)s1)c1c(F)cccc1Cl | -5 | 9 | -7 | 6 | 29 | 33*
Cc1ccc(C(=O)OCC(=O)N2CCOCC2)cc1 | -120 | 15 | -109 | -15 | -23 | 0
COc1ccc(-n2c(SCC(=O)Nc3ccc(C(=O)O)cc3)nnc2-c2ccccc2)cc1OC | 12 | -12 | 17 | 8 | -7 | 0
Cc1cc(C)cc(-c2nnc(SCC(=O)NCC3CCCO3)o2)c1 (stereo not drawn) | 1 | 16 | -3 | 16 | / | 9
CCCCN(C)C(=O)c1ccc(Nc2nc(C(N)Cc3ccccc3)cs2)nc1 (stereo not drawn) | 40 | 36 | 2 | -12 | / | 8
NC(N)=N/N=C/c1ccc(Cl)c(Cl)c1 | 99* | 5 | 5 | 4 | 49 | 6
SMILES | Peg3 promoter | CF NFkB inh | HIF-2a block | KKLEB cytotox | Mdm2 MdmX PPI | ABHD5 PLIN5 PPI
O=C(C[C@H]1C/C=C\C[C@H](NC(=O)OCC2c3ccccc3-c3ccccc32)C(=O)OC[C@H](Cc2ccccc2)NC1=O)N[C@H](CO)Cc1ccccc1 | 75* | 16 | 0 | -17 | 49 | -1
CCc1nn(CCCC(=O)NC2CCCCC2C)c(=O)c2cc3occc3n12 (stereo not drawn) | 5 | -35 | -7 | 9 | / | 0
O=[N+]([O-])c1ccc(NC(c2ccccc2)c2ccc3cccnc3c2O)cc1 (stereo not drawn) | 58* | 8 | 21 | -19 | / | 13
COc1ccc(-c2cc3ccc(OC(C)C(=O)O)cc3oc2=O)cc1 (stereo not drawn) | -7 | -8 | -16 | 7 | 2 | 22*
CC(C)c1nnc(NC(=O)CS(=O)(=O)Cc2ccccc2)s1 | 4 | 10 | 10 | -6 | -6 | -6
CC(CCC(C)C(C)(C)C)[C@@H]1CC[C@H]2C3C[C@H](OS(O)(=S)=S)[C@H]4C[C@H](OS(O)(=S)=S)[C@@H](OS(O)(=S)=S)C[C@]4(C)[C@H]3CC[C@]12C (stereo partly drawn) (tested in a mixture with another compound) | 58* | 30 | 1 | 8 | -18 | 5
O=C(Nc1ccc2c(c1)OCO2)c1cc(C2CCCCN2S(=O)(=O)c2ccccc2)on1 (stereo not drawn) | -80 | 3 | -88 | -1 | / | -2
O=C(COc1cccc(NC(=O)c2cccc([N+](=O)[O-])c2)c1)c1ccc(Br)cc1 | 50* | 4 | 1 | 2 | 49 | -1
COc1ccccc1CCNC(=O)c1cc(-c2ccccn2)nc2ccccc12 | 51* | -21 | -1 | 1 | 36 | 0
C[C@@H]1C[C@H]2[C@@H]3CCC4=CC(=O)C=C[C@]4(C)[C@@]3(F)[C@@H](O)C[C@]2(C)[C@@]1(O)C(=O)COP(=O)(O)O | -7 | 67* | 18 | -39 | 0 | 5
O=C(C(=O)c1cc(Br)ccc1O)c1cc(Br)ccc1O | 21 | 60* | -35 | -28 | / | -6
COC(=O)c1ccc(CNC(=O)Cn2cnc3c(OCc4ccccc4)ncnc32)cc1 | 84* | -25 | -6 | 2 | 42 | 2
Cc1cc(NC(=O)CSc2nc3sc(C)c(C)c3c(=O)n2C2CCCC2)no1 | 20 | 36 | 9 | -59* | 40 | 1
CN1CCN(C2=C(Cl)C(=O)c3ccccc3C2=O)CC1 | 65* | 34 | 12 | -3 | / | -40
COc1ccc(-c2cc(=O)c3c(O)cc(O)cc3o2)cc1 | -358 | 68* | -121 | -7 | -64 | 1
Oc1ccccc1C1NN=C(c2ccccc2)S1 (stereo not drawn) | -182 | 9 | -146 | -16 | -56 | -9
O=c1oc(CCCO)cc2ccccc12 | 1 | -4 | -3 | -2 | 13 | 5
CCCNC(=O)c1ccc(C)c(NC(=O)C2=C(C)OCCS2)c1 | 14 | -3 | 17 | 0 | 15 | 3

Screening results: PubChem BioAssay, several laboratories
